# Test results taken from PubChem BioAssay AID651558 (National Center for Advancing Translational Sciences (NCATS), 2012).
# Out of some 1,200 compounds screened, about 480 (40%) were called active. Inconclusive results (about 29%) are left out. Calls come from the whole dose curve; as a rule, active = well fitted inhibition curve with a large enough effect; inconclusive = small, poorly fitted or top-dose-only effect; inactive = no such curve, though single readings can be large or run the other way. Some of the results follow.
# Assay: qHTS Assay to Find Inhibitors of Chronic Active B-Cell Receptor Signaling: Hit Validation in Primary Screen; note: nearly all actives have a fitted effect of over 75% in size
# Settings: ABC-DLBCL IkB-luc/CBR ratio luminescence, 4 h; series mostly up to 46.1 µM; activity change, negative = inhibition: at the top concentration
# From the text: Diffuse large B-cell lymphoma (DLBCL) is the most common category of non-Hodgkin lymphoma, with ~20,000 new cases per year in the United States. DLBCL should be regarded as a collection of different neoplasms. Microarray gene expression analysis has defined two principal types of DLBCL, named for their similarity to normal B cell stages or activation states: a germinal center B-cell (GCB) type, and an activated B-cell (ABC) type. In ABC-DLBCL, a constitutive high-level activity of the NF-kappaB family of transcription factors has been observed (1) and NF-kappaB target genes are more highly expressed in ABC primary tumors than in GCB tumors. Functional studies have shown a constitutive high-level activity of the IkappaB (inhibitor of kappa-B) kinase (IKK) complex. […] Further analysis of DLBCL primary tumors for NF-kappaB target gene expression imply that although CARD11 is required for constitutive IKK activity in all ABC-DLBCL lines, mutations in CARD11 may be the root cause of IKK activation only in lines or tumors with such mutations. In other words, CARD11 mutations may explain NF-kappaB activation in only 10% of ABC-DLBCL cases. […] This process has been termed 'chronic active BCR signaling' (CABS). The goal of this screen is to find small-molecule inhibitors of the CABS pathway found in ABC-DLBCL lines using a cell-based assay that measures IkappaBalpa stability, which has already been extensively validated in the OCI-Ly3 line (PubChem AID:445; REF: 4). […] A cell-sensor assay for I-kappa-B-alpha stabilization has been developed. The assay uses green (CBG68) and red (CBR) emitting beetle luciferases [Chroma-GloTM developed by Promega Corp.] where the green luciferase is fused to IkappaBalpha and the red luciferase is present in its native state. Both luciferase genes are stably present in the TMD8 human ABC DLBCL cell line, but their expression is under the control of tetracycline-inducible promoters. Following the addition of doxycycline to induce expression of the luciferases, the green luminescence in control cultures rises only slowly because the CBG fusion partner IkappaBalpha is targeted by IKK activity for rapid degradation. In contrast, green luminescence rises rapidly in the presence of proteasome inhibitors or IKK inhibitors. The rise in red luminescence of CBR is not affected by proteasome or IKK inhibitors, and serves as normalization for cell number and nonspecific effects. Compounds were screened as a concentration-titration series that ranged from 46 uM to 3 nM. NIH Molecular Libraries Probe Production Network [MLPCN] NIH Chemical Genomics Center [NCGC] MLPCN Grant: R03 DA031086 PI Name: Dr. R. Eric Davis
# Cells were seeded in 1536-well plates at 5000 cells/4uL in IMDM medium containing 0.5% FBS, w/o phenol red, 1% penicillin/streptomycin. Then, 23 nL of compounds or DMSO were delivered to each well using a pin tool. One uL 20ng/ml doxycycline was then dispensed into white solid 1536-well plates and the plates were incubated at 37C/5% C02 in a cell incubator for 4 hrs. Then 4 uL luminescent substrate mix (in-house prepared: 150 mM Tris-Cl, pH 7.6, 3 mM MgCl2, 1% Triton X-100, 5 mM DTT, 0.2 mM CoA, 0.15 mM ATP, 5 mM D-luciferin, final concentrations) was added to each well. The plate was incubated at r.t. for 10-15 min. The plates were measured on a ViewLux plate reader for green luminescence (540/20 nm filter) and red luminescence (618/8 nm filter). The green and red luminescent signals were corrected for red and green luminescence filter overlap using previously determined filter calibration constants (determined using the procedure outlined in the Promega Technical Manual; REF 4). The %Activity was determined from the ratio of corrected green/red luminescent values. MG132 were used as control. Green luminescent and ratio %Activity was determined by normalizing to the difference in signal between basal cells (0% Activity) and cells incubated with 10 uM of the proteasome inhibitor MG-132 (100% Activity). […]
# % is set by controls: 0 for no effect and ±100 for the full control effect; potency is the fitted concentration of half-maximal effect.
Compound,"activity change, negative = inhibition",Potency
OCC1OC(n2cnc3c(NC4CCCCC4)ncnc32)C(O)C1O (centres undefined),,1.46 µM (active)
CCn1c2ccccc2c2cc(NC(=O)c3cc(OC)cc(OC)c3)ccc21,,2.06 µM (active)
COc1ccc(C2CC(=O)Oc3cc(OC)c(OC)c(OC)c32)cc1 (centres undefined),-19.3% (inactive),
CCOC(=O)c1[nH]c(C)c(C(=O)c2ccc(C)cc2)c1C,35% (inactive),
O=C(OCC(=O)c1ccc[nH]1)c1ccc(Cl)c(Cl)c1,-4.68% (inactive),
CCOC(=O)C1=C(C)c2ccccc2N(C(=O)OC)C1(C)C(=O)OCC (centres undefined),0.93% (inactive),
COc1cc2c(cc1OC)-c1cc(Nc3ccc(N(C)C)cc3)nc(=O)n1CC2,41.3% (inactive),
COc1ccc(C(=O)c2ccc(N(C)C)cc2)c2ccccc12,,3.26 µM (active)
CC(C)N=C(NS(=O)(=O)c1ccccc1)C(Cl)(Cl)Cl,,3.26 µM (active)
C/C(=N\NC(=S)NC1CCCCC1)c1ccc(C)o1,-3.17% (inactive),
CC(/C=N/NC(=O)c1n[nH]c2c1CCC2)=C\c1ccccc1,,0.58 µM (active)
O=S(=O)(Nc1cccc2cccnc12)c1ccccc1,,13 µM (active)
CC(C)Oc1ccccc1C1CC(=O)Nc2cc3c(cc21)OCCO3 (centres undefined),,8.2 µM (active)
Cc1cc(C)c2ccc(/C=N/O)nc2c1O,-9.13% (inactive),
CCOC(=O)c1c(C)[nH]c(C(=O)N/N=C/c2ccc(Br)cc2)c1C,,0.92 µM (active)
Cn1c(=S)c2[nH]c(SCCN3CCCC3)nc2n(C)c1=O,3.37% (inactive),
Cc1cc(C)c2nc3sc(C(=O)N4CCOCC4)c(N)c3cc2c1,,1.46 µM (active)
Nc1ccc(C(=O)n2c3ccccc3c3ccccc32)cc1,,13 µM (active)
C=CCn1c(SCc2c(C)noc2C)nc2ccccc2c1=O,,14.6 µM (active)
Cc1ccc2nc(NC(=O)c3ccccn3)sc2c1,,1.16 µM (active)
O=C(Cc1cccs1)N/N=C/C=C/c1ccco1,-17.3% (inactive),
CCOc1cc(/C=C(/C#N)C(=O)Nc2ccc(O)cc2)cc(Br)c1O,,2.06 µM (active)
Cc1cccc(NC(=S)NNC(=O)CCn2cc(C)cn2)c1,-3.27% (inactive),
CCOC(=O)c1ccc(NC(=S)NNC(C)(C)C)cc1,-6.72% (inactive),
COC(=O)c1ccc(CNC(=O)Cn2cnc3c(NCc4ccccc4)ncnc32)cc1,-3.53% (inactive),

Compound,"activity change, negative = inhibition",Potency
Cc1ccc(CSc2nc3ccccc3cc2C=O)cc1,,2.91 µM (active)
COc1ccc(/C=N/NC(=O)c2cc3c(OC)ccc(OC)c3[nH]2)cc1O,,2.31 µM (active)
COc1ccc(-c2noc(CSc3nc(N)c(-c4ccccc4)c(=O)[nH]3)n2)cc1OC,,7.31 µM (active)
CC(=O)N1CC(=O)N=C1SCC(=O)Nc1nc(C)c(-c2ccccc2)s1,,23.1 µM (active)
COc1cc(/C=N/N(C)c2ccccc2)ccc1O,85.9% (inactive),
Cc1noc(C)c1COc1cccc(C(=O)OCC(=O)N2CC(=O)Nc3ccccc32)c1,,20.6 µM (active)
O=C1NC(=O)C(=C2CCCCCC2)S1,39.3% (inactive),
COc1cccc(/C=N/Nc2nc(Nc3ccccc3)nc(-n3nc(C)cc3C)n2)c1O,,0.92 µM (active)
COc1ccc(/C=N/NC(=O)c2[nH]c3ccc(C)cc3c2-c2ccccc2)c(C(=O)O)c1OC,11.9% (inactive),
CC(/C=C/c1ccccc1)=N\NC(N)=S,-5.71% (inactive),
CCOc1ccc2nc(NC(=O)c3ccccn3)sc2c1,,14.6 µM (active)
CCOC(=O)N1CCN(S(=O)(=O)c2ccc(C(=O)Nc3ccc(F)cc3F)cc2)CC1,,20.6 µM (active)
Cc1ccc(Cl)cc1NC(=S)N/N=C/c1cccc2ccccc12,94.8% (inactive),
CCOc1ccc(NCc2ccccc2OCc2cccc(F)c2)cc1,4.73% (inactive),
COc1cccc(N2CCN(C(=O)c3ccc(CS(=O)c4ccccc4Cl)o3)CC2)c1 (centres undefined),,1.84 µM (active)
COc1ccc(Nc2nc(-c3c(C)nc4ncccn34)cs2)cc1,,2.31 µM (active)
COc1ccc(N/C=C/C(=O)c2cc(OC)c(OC)c(OC)c2)cc1,,7.31 µM (active)
CSc1ccc(COC(=O)c2cc([N+](=O)[O-])ccc2N2CCOCC2)cc1,,0.58 µM (active)
CNC(=S)N/N=C(\C)c1cccc([N+](=O)[O-])c1,36% (inactive),
Cc1ccc(C(=O)Nc2ncc(Cc3ccc(SC(F)F)cc3)s2)cc1,,1.3 µM (active)
Cc1ccccc1OCCc1c(C)[nH]c(=S)[nH]c1=O,,11.6 µM (active)
O=C(NN=C1CCCC1)c1n[nH]c2c1CCC2,-10.7% (inactive),
NS(=O)(=O)c1cc(C(=O)OCC(=O)N2CCc3ccccc3C2)ccc1Cl,-3.34% (inactive),
Cc1ccc2[nH]c(C(=O)N/N=C/c3ccccc3C(=O)O)c(-c3ccccc3)c2c1,5.85% (inactive),
